Drawing on PubChem BioAssay, this text covers composite z-score and z-score for 4 compounds.

Calls of active or inactive are those of the source. Unless noted, how the calls were made is not given here.

A short description of test [1]: anti-His antibody binders, primary screen, artefact control for SMM control protein annotation, biochemical, small-molecule microarray, 635 nm fluorescence (AID 1128).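 Further: score merges feature fluorescence with signal-to-noise for each printed compound spot.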 Conditions: anti-His Alexa647 antibody binding, higher = more signal.
Test [2] concerns Human papillomavirus type 1a E7 protein (residues 1-88). Description: HPV1a E7 small-molecule binders, primary screen, biochemical, small-molecule microarray, residues 1-88, 635 nm (AID 1129). Conditions: small-molecule microarray binding, fluorescence 635 nm; higher = more signal.
In test [3] the target is Focal adhesion kinase 1 (Homo sapiens) (UniProt Q05397). Description: small-molecule microarray binders of FAK, primary screen, biochemical, 635/667 nm fluorescence, BSA, DTT (AID 1130).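 Further: composite of spot emission at 667 nm and signal to noise over triplicate slides.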 To be noted: PTK2 binding, 635 nm fluorescence, higher = more signal.
Focal adhesion kinase 1 (Homo sapiens), sequence (Q05397 whole entry, looked up): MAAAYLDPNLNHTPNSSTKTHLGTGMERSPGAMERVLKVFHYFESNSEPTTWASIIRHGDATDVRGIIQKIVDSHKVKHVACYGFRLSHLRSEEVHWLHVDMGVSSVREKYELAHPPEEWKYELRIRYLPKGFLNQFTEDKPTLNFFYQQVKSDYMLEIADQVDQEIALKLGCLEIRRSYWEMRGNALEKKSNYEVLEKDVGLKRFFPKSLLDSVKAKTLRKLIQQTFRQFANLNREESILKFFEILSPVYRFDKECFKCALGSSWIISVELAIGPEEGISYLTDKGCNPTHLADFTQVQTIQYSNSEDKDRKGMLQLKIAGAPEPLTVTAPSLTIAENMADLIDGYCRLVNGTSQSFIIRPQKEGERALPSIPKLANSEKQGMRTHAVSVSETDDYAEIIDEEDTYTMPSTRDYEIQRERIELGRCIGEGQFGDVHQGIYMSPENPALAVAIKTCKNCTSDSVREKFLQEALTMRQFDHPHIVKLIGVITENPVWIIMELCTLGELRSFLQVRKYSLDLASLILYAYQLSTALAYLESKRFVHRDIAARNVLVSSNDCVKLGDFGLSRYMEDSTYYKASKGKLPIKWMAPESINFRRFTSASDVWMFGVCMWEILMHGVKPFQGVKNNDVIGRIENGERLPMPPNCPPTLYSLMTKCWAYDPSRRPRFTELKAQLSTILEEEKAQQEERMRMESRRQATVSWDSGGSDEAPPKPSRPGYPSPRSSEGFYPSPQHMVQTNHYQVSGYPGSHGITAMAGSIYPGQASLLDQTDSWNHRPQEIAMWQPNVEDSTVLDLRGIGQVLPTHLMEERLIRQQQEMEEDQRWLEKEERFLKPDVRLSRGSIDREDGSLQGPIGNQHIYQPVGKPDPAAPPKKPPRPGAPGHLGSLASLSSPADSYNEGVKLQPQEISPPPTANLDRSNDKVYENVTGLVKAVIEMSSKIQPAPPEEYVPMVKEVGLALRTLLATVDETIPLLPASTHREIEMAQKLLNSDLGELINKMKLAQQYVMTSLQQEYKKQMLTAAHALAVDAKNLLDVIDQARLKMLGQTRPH
For test [4], the system named is Fibrinogen (Alexa647-labelled). Description: fibrinogen binders on compound microarrays, profiling panel, artefact control for SMM control-protein annotation, biochemical, small-molecule microarray, 635/667 nm fluorescence (AID 1131).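 Further: z-score merges 667 nm fluorescence with per-spot signal-to-noise over triplicate slides.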 Conditions: fibrinogen-A647 binding fluorescence, higher = more signal.
Test [5] concerns the target Follistatin (Homo sapiens) (UniProt P19883). Description: follistatin binders on small-molecule microarrays, primary screen, biochemical, small-molecule microarray, 635/667 nm fluorescence (AID 1132). To be noted: FST binding, 635 nm fluorescence, higher = more signal.
For test [6], the target named is Fibroblast growth factor 2 (Homo sapiens) (UniProt P09038). Description: FGF2 binders on small-molecule microarrays, primary screen, biochemical, small-molecule microarray, 635/667 nm fluorescence (AID 1133). Conditions: small-molecule microarray binding, FGF2, fluorescence 635/667; higher = more signal.
Fibroblast growth factor 2 (Homo sapiens), sequence (P09038 whole entry, looked up): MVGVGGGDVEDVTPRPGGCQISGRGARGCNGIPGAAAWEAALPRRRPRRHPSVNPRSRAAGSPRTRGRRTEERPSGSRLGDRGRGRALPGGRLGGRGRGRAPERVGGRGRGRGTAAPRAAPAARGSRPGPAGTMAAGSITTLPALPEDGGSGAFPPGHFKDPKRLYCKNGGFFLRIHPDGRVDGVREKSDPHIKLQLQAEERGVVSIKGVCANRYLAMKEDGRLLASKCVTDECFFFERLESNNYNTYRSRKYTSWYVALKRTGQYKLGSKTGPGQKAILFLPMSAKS
Test [7] in a line: mitochondrial membrane potential change in A549 cells, profiling panel, cell-based, JC-1 fluorescence, basal, 24 h, 100 nL (AID 1138).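 Further: A549 lung adenocarcinoma cells under basal conditions with no added stimulus; test concentration not given here.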 To be noted: higher = more signal.
Test [8] concerns Lefty1. Description: Lefty1 binders on small-molecule microarrays, primary screen, biochemical, small-molecule microarray, 635/667 nm fluorescence (AID 1139). To be noted: small-molecule microarray binding, fluorescence 635/667; higher = more signal.
The subject of test [9] is wheat germ agglutinin (Triticum aestivum), Alexa647-labelled. Description: wheat germ agglutinin binders on compound microarrays, profiling panel, artefact control for SMM control-protein annotation, biochemical, small-molecule microarray, 635/667 nm fluorescence (AID 1140).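 Further: score merges 667 nm feature emission with signal to noise over triplicate slides.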 To be noted: WGA-A647 binding, 635 nm fluorescence, higher = more signal.
The target of test [10] is Luciferin 4-monooxygenase (Photinus pyralis) (UniProt P08659). Description: firefly luciferase enzyme inhibitors, primary screen, biochemical, luminescence, purified enzyme, 2006 set (AID 1141).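 Further: cell-free assay with purified firefly luciferase at 100 ng per well in PBS; test concentration not given here.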 Conditions: SteadyGlo luminescence, 30 min, higher = more signal, called active from +8 up or from −8 down.
Luciferin 4-monooxygenase (Photinus pyralis), sequence (P08659 whole entry, looked up): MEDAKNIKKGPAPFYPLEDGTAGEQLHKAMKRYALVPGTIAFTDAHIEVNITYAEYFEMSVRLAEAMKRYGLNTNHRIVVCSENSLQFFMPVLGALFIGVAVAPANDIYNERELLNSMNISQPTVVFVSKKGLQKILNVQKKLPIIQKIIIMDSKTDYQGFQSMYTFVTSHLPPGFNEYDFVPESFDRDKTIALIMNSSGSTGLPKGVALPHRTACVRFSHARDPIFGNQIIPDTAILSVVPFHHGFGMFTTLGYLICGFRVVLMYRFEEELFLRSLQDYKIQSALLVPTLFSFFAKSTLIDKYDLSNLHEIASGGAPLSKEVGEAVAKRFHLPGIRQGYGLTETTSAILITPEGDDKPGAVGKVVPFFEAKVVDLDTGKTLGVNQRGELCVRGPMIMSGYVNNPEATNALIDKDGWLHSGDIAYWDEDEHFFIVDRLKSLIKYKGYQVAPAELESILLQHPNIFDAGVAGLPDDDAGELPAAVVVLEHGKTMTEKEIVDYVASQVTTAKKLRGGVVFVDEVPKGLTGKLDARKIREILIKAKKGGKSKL
Test [11] concerns Wnt5a (protein binding on small-molecule microarray). The test can be described thus: Wnt5a binders on small-molecule microarray, primary screen, biophysical, 635/667 nm fluorescence (AID 1142).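 Further: fluorescence read at 667 nm with signal to noise per printed feature.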 To be noted: 635 nm fluorescence, higher = more signal.
Test [12] in a line: cell viability in Huh7 cells, primary screen, cytotoxicity control for HCV replication inhibitor project, CellTiter-Glo luminescence, basal, 48 h (AID 1143).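 Further: Huh7 hepatoma cells carrying a hepatitis C replication reporter with no stimulus; test concentration not given here.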 Conditions: Huh7 HCV replicon, higher = more signal, called active from +8 up or from −8 down.
The nature of test [13]: P. aeruginosa biofilm formation inhibitors, primary screen, PAO1 strain, BacTiter-Glo luminescence, LB-PBS (AID 1144). Conditions: 12 h, higher = more signal.
Test [14] can be described thus: CREB reporter modulators without forskolin, primary screen, cell-based, PC12, CRE-LacZ reporter, unstimulated (AID 1145). To be noted: no forskolin, luminescence, 4.5 h, higher = more signal, called active from +8 up or from −8 down.
Test [15] can be described thus: CREB reporter modulators under forskolin, primary screen, cell-based, PC12, CRE-LacZ reporter, forskolin-stimulated (AID 1146).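 Further: PC12 cells with 6xCRE LacZ reporter stimulated by forskolin 10 µM; beta-galactosidase reporter signal reflecting CREB driven transcription.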 Conditions: luminescence, 4.5 h, higher = more signal, called active from +8 up or from −8 down.
In test [16] the target is Streptavidin (Streptomyces avidinii) (UniProt P22629). Description: streptavidin binders on small-molecule microarray, primary screen, artefact control for SMM compound annotation, biophysical, 635/667 nm fluorescence (AID 1147).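 Further: signal reflects streptavidin binding to arrayed compounds as a control protein.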 Conditions: streptavidin binding, higher = more signal.
Streptavidin (Streptomyces avidinii), sequence (P22629 whole entry, looked up): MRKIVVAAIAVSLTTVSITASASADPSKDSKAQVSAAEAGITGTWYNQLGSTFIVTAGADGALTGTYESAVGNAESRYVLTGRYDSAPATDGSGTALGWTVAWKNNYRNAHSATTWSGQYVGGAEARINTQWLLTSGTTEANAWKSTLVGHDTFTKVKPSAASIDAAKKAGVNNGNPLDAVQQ
Test [17] is described as follows: small-molecule binders of probe aInhba, primary screen, biochemical, small-molecule microarray, 635/667 nm fluorescence (AID 1148).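 Further: score merges 667nm spot fluorescence with signal-to-noise for antibody binding to printed compounds.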 To be noted: higher = more signal.
Test [18] addresses Torsin-1A (Homo sapiens) (UniProt O14656). The test can be described thus: torsin A binders from cell lysate, primary screen, small-molecule microarray, wild-type, 635/667 nm (AID 1149). To be noted: COS7 hTOR1A-WT lysate, 635 nm fluorescence, higher = more signal.
The target is the same in test [19]. The test can be described thus: small-molecule binders of mutant TOR1A in lysate, primary screen, cell lysate, small-molecule microarray, COS7 lysate, 635/667 nm fluorescence (AID 1150).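 Further: score pools 667 nm emission and signal to noise measuring lysate protein binding.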 Conditions: COS7 hTOR1A mutant lysate, 635 nm fluorescence, higher = more signal.
For test [20], the system named is Sonic hedgehog protein (Shh). Description: small-molecule binders of Shh protein, primary screen, biochemical, small-molecule microarray, 635/667 nm fluorescence (AID 1151).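 Further: Shh protein binding to compounds spotted on small-molecule microarray slides; score combines spot fluorescence intensity with signal-to-noise across triplicate slides.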 Conditions: small-molecule microarray binding, 635 nm fluorescence; higher = more signal.

Torsin-1A (Homo sapiens), sequence (O14656 whole entry, looked up): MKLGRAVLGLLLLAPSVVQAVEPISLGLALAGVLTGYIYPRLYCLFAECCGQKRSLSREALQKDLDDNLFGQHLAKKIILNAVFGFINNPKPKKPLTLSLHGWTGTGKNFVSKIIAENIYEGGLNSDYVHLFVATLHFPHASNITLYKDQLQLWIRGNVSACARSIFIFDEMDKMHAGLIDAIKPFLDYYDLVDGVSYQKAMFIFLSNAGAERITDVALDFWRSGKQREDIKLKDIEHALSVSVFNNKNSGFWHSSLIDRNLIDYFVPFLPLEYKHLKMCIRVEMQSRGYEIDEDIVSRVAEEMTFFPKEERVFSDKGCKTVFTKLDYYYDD
Follistatin (Homo sapiens), sequence (P19883 whole entry, looked up): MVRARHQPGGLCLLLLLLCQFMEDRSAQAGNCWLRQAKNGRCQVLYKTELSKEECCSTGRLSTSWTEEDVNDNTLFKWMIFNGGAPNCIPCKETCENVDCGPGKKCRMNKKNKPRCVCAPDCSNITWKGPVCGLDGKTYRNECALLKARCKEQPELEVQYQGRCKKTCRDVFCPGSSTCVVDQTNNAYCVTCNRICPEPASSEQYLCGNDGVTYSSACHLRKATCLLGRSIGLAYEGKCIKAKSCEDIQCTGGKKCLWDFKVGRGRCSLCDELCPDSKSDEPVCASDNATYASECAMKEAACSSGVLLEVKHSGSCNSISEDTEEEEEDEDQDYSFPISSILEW

Consider `CCOC(=O)C[C@H]1[C@H](OC(=O)c2ccc(C(=O)c3ccccc3)cc2)[C@@H](NC(=O)c2ccc(-c3ccccc3)cc2)c2cc(OCCCO)ccc2N1C(=O)c1ccccc1`, for which the composite z-score was determined as 0.256 in [1]; 0.87 in test [2]; 0.644 in [3]; 0.803 in [4]; 0.559 in test [5]; 0.59 in test [6]. For the same compound, the composite z-score is 0.712 in [8]; 0.131 in test [9]; 0.0074 in [11]; 1.11 in [16]; -0.128 in test [17]; 0.117 in test [18]. For the same compound, the composite z-score is 0.311 in [19] and 1.08 in [20]. The z-score was -0.187 in [7]; -0.265 (inactive) in test [10]; 0.294 (inactive) in [12]; 0.0763 (inactive) in test [13]; 0.0035 (inactive) in test [14]; -0.254 (inactive) in test [15].
As to `C=CCOC(=O)[C@H]1[C@@H]2C(=O)O[C@@H](c3ccccc3)[C@@H](c3ccccc3)N2[C@@H](c2ccc(OCCOC(=O)[C@H]3C[C@H]4C(=O)N5CCC[C@H]5C(=O)N4[C@H]3c3ccc(O)cc3)cc2)[C@]12C(=O)Nc1ccccc12`, the composite z-score in test [1] is 0.442; in test [2], 1.26; in test [3], 1.13; in [4], 0.598; in [5], 1.39; in [6], 1.96. Also, the composite z-score in [8] was 1.42; in [9], 0.0976; in test [11], 0.753; in [16] it was 0.116; in test [17] it was -0.217; in test [18], 0.874. Besides, the composite z-score in [19] stood at 1.1; in test [20], 1.8. For the same compound, the z-score is -1.42 in test [7]; -0.205 (inactive) in test [10]; -0.568 (inactive) in [12]; -0.696 (inactive) in [13]; 0.415 (inactive) in test [14]; -0.702 (inactive) in test [15].
With `COC(=O)[C@@]1(Cc2ccc(F)cc2)[C@H]2c3cc(C(=O)N(C)C)n(CC4CC4)c3C[C@H]2CN1C(=O)c1ccccc1`, the composite z-score was 1.54 in test [1]; 1.21 in [2]; -0.0938 in [3]; 0.94 in test [4]; 0.581 in test [5]; -0.272 in test [6]. The composite z-score is -0.12 in test [8]; 1.08 in [9]; 1.96 in [11]; 1.79 in test [16]; 1.56 in test [17]; -0.532 in test [18]. For the same compound, the composite z-score in [19] is 0.224; in [20], -1.04. In addition, the z-score is 0.524 in [7]; 0.184 (inactive) in test [10]; -2.68 (inactive) in test [12]; 0.163 (inactive) in test [13]; 1.54 (inactive) in [14]; 0.581 (inactive) in test [15].
Take `CCCN1C(=O)[C@]2(CCS(=O)(=O)c3ccccc3)N=C(c3ccc(OCCCO)cc3)O[C@@H]2c2ccccc21`: the composite z-score in test [1] is 1.02; in test [2], 1.21; in test [3], 0.554; in test [4], 0.967; in test [5], 0.958; in test [6] it was 0.408. Also, the composite z-score in test [8] was determined as 0.576; in test [9] it was 0.737; in test [11], 0.419; in test [16], 1.24; in test [17], 0.0475; in test [18], 1.33. The values for the composite z-score in [19] and in test [20] were 1.24 and 1.13, respectively. In addition, the z-score was 0.535 in test [7]; 0.54 (inactive) in [10]; -4.93 (inactive) in test [12]; -1.32 (inactive) in [13]; -0.254 (inactive) in [14]; -1.53 (inactive) in [15].
